TDP1 cell noCPT: qHTS for Inhibitors of human tyrosyl-DNA phosphodiesterase 1 (TDP1): qHTS in cells in absence of CPT; AID 686978, 2013; DT40 Tdp1-/- hTDP1 cells, no CPT, ATP luminescence, 48 h; 420,000 compounds, 15% hits; Potency, µM (series often up to 46.2 µM), hits mostly inhibitors; note: nearly all actives have a fitted effect of over 55% in size
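Cells were dispensed at 400 per well, compounds added by pin tool, plates incubated ≥48 hr at 37 °C, then CellTiter-Glo added for 30 min at room temperature before luminescence reading. Line: DT40 Tdp1-/- complemented with hTDP1; camptothecin omitted.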
DT40 TDP1 CPT: growth inhibition of DT40 Tdp1-/-;hTDP1 cells with camptothecin (screen for TDP1 inhibitors); chicken DT40 Tdp1-/-;hTDP1 cells + 20 nM CPT, ATP luminescence, 48 h; Potency, µM (series often up to 46.2 µM), usual class: inhibitors; 420,000 compounds, 12% hits; AID 686979; note: nearly all actives have a fitted effect of over 55% in size
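Chicken DT40 Tdp1-/- cells complemented with human TDP1, 400 cells/well, exposed to compounds plus 20 nM camptothecin for at least 48 h at 37 C; viability read as ATP content by CellTiter-Glo luminescence.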
CtBP-E1A blk: inhibitors of CtBP/E1A interaction; 340,000 compounds, 0.49% hits; AID 651724; activity change, % (concentration not given with the values); AlphaScreen GST-E1A/His-CtBP binding, 1536-well; stronger effect = lower value; in the data active = activity change below about -65%; inconclusive = mostly about -30% to -63%
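In 5 uL wells, 23 nL compound meets equimolar GST-E1A and His-CtBP (5X stock 125 nM each) for 2 h, 37 °C. Beads (5X, 50 ug/mL) then 1 h, 37 °C, dark.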
TDP1 inh: inhibitors of human tyrosyl-DNA phosphodiesterase TDP1 | Q9NUW8 | 350,000 compounds, 0.28% hits | Potency, µM (highest dose often 130 µM), usual class: inhibitors | recombinant TDP1, AlphaScreen DNA substrate cleavage; note: nearly all actives have a fitted effect of over 40% in size
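Tdp1 1 nM final; 15 min RT w/ cpd; substrate 15 nM, 5 min; beads 10 ug/ml, 10 min; AlphaScreen read. Neg ctrl: no enzyme.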
IL1B secr inh: inflammasome signaling inhibition, IL-1 beta readout. THP-1 LPS/ATP IL-1B secretion, AlphaLISA, 16 h; stronger effect = lower value. activity change, % at 57.5 µM. 360,000 compounds, 4.7% hits; in the data active = activity change below about -50%; inconclusive = mostly about -30% to -49%
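THP-1 cells pretreated 1 hr with compounds (up to 57.5 uM final), then stimulated with LPS (250 ng/mL final) plus ATP (1.25 mM final); secreted IL-1B measured by AlphaLISA after 16 hr, decreased signal indicating inhibition.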
Six1-Eya2 blk: inhibitors of human Six1/Eya2 interaction | AID 651725 | AlphaScreen GST-Six1/His-Eya2 binding, biochemical; stronger effect = lower value | 360,000 compounds, 0.56% hits | Q15475+O00167 | activity change, % (test concentration not listed); in the data active = activity change below about -65%; inconclusive = mostly about -30% to -63%
Target sequence (O00167 whole entry, looked up): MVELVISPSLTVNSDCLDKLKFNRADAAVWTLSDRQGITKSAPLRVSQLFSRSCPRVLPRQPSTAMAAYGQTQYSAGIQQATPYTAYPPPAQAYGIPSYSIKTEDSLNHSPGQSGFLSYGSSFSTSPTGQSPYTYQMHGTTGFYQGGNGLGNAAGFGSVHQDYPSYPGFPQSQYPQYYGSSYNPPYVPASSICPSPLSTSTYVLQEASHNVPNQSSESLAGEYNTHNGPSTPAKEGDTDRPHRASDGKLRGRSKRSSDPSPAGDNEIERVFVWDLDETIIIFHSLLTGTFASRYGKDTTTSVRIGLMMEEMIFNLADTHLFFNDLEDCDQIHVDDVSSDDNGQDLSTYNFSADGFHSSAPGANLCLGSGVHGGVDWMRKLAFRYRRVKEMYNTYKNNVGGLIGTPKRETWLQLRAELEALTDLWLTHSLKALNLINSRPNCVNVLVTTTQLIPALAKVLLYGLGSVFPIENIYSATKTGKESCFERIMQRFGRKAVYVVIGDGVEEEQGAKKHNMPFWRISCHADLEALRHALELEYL
Target sequence (Q15475 whole entry, looked up): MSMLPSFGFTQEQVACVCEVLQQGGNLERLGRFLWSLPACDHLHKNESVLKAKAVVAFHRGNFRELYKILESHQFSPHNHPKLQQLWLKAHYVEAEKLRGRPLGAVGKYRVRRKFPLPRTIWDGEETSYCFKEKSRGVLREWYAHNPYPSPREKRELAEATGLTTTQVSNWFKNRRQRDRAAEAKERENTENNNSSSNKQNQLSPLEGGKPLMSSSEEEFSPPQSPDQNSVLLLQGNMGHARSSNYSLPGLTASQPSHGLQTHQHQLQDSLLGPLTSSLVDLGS
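Homogeneous AlphaScreen proximity assay pairing GST-Six1 with His-tagged Eya2 (added as 5X mix: 250 nM and 500 nM) in 50 mM Tris pH 8.0, 300 mM NaCl, 1 mM TCEP. Glutathione donor and nickel acceptor beads; 1 h, 37 °C, dark.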
A number is an active result; – = inactive; ? = inconclusive; · = not tested or not shown; [ ] = another dose, or the depositor's remark. Most compounds without a hit are left out; they make up all but 18% or so of the library. Unless noted, calls come from the whole dose curve; as a rule, active = well fitted curve in the direction sought with a large enough effect; inconclusive = small, poorly fitted or top-dose-only effect, or another doubt; inactive = no such curve, though single readings can be large; an effect the other way counts as inactive or inconclusive.

SMILES	TDP1 cell noCPT	DT40 TDP1 CPT	CtBP-E1A blk	TDP1 inh	IL1B secr inh	Six1-Eya2 blk
Cc1cc(C)cc(C(=O)NCC(=O)OCC(=O)NCC(F)(F)F)c1	–	–	–	–	–	–
Cc1ccc(N(CC(N)=O)C2SC(=O)N(Cc3cccc(C(=O)O)c3)C2=O)cc1 (centres undefined)	–	–	–	–	–	–
CCc1ccc(N(C(=O)c2snc(C(N)=O)c2N)C(C(=O)NCC2CCCO2)c2cccs2)cc1 (centres undefined)	21µM	?	–	–	–	–
COCCN(C(=O)CNC(=O)c1ccco1)C(C(=O)NC1CCCC1)c1cccs1 (centres undefined)	–	–	–	–	–	–
Cc1ccc(C(=O)OC(C)C(=O)NCc2ccc3c(c2)OCO3)cc1S(=O)(=O)N1CCOCC1 (centres undefined)	–	?	–	–	–	–
Cc1cnccc1CN(C)Cc1nc(Cc2ccccc2Cl)no1	14.6µM	18.4µM	–	–	–	–
COc1ccc2[nH]cc(C(=O)CNc3nccs3)c2c1	7.9µM	?	·	·	·	·
O=C(Nc1ccccc1Cl)c1cc(S(=O)(=O)N2CCCCC2)ccc1N1CCOCC1	23µM	?	–	–	–	–
O=c1[nH][nH]cc1C=Nc1ccc(Cl)cc1Cl	–	–	–	–	–	–
CCOCCCNC(=O)c1ccc(-n2c(-c3ccccc3)cc3c2CCCCC3)cc1	?	–	·	–	·	·
CCN1CCC(N(Cc2ccc(F)cc2)C(=O)Nc2ccc(C)c(F)c2)CC1	?	?	·	–	·	·
CCOC(=O)c1sc(NC(=O)C2CC(=O)N(c3ccc(OCC)cc3)C2)nc1C (centres undefined)	–	–	–	·	–	–
CCCCN(CC)Cc1ccc(CNC(=O)Nc2ccc(OC)cc2OC)o1	?	–	–	–	–	–
Cc1ccc(C(O)c2ncc(-c3ccc4ccccc4c3)[nH]2)c(C)c1 (centres undefined)	–	?	–	·	–	–
COc1ccc(-c2csc(N(CCCN(C)C)C(=O)c3ccccc3F)n2)cc1	14.6µM	9.2µM	·	–	?	–
CC(=O)Nc1ccc(NC(=O)CSc2nnc(CC(C)O)n2-c2ccccc2)cc1 (centres undefined)	–	–	–	–	–	–
CCOC(=O)N1CCC(NC(=O)CSCc2nc(-c3ccc(OCC)cc3)oc2C)CC1	?	?	–	–	–	–
COc1ccc(C(=O)/C=C/C(=O)N(CC(=O)NCCC(C)C)Cc2cccs2)c(O)c1	?	1.8µM	·	–	-88	–
Cc1cc(C)c(OCC(=O)OCC(=O)NC2CCC(C)CC2)c(C)c1 (centres undefined)	–	–	–	–	–	–
CC(C)OC(=O)c1c(NC(=O)COc2cccc(Br)c2)sc2c1CCCC2	–	–	·	–[12.3 µM]	·	·
COCOCCn1cc(CN2CCS(=O)(=O)N(Cc3ccc(-c4ccc(Cl)c(Cl)c4)cc3)C(C(C)C)C2=O)nn1 (centres undefined)	2.31µM	2.31µM	–	·	–	–
COc1ccccc1CN1CCCCCC1	18.4µM	?	–	·	–	–
Cc1noc(NS(=O)(=O)c2ccc(NC(=O)c3cccc(S(=O)(=O)Nc4ccccc4F)c3)cc2)c1C	–	–	–	–	–	–
Cc1c(C(=O)N2CCN(C(c3ccccc3)c3ccccc3)CC2)oc2ccccc12	?	16µM	·	–	–	–
S=C(NCc1ccccc1)N1CCN(c2ccccc2)CC1	?	–	–	–	–	–
SMILES	TDP1 cell noCPT	DT40 TDP1 CPT	CtBP-E1A blk	TDP1 inh	IL1B secr inh	Six1-Eya2 blk
Cc1nc(NC(=O)c2ccccc2)sc1-c1csc(Nc2cccc(Cl)c2)n1	·	·	·	–	·	·
COC(=O)C1=C(C(=O)OC)[C@]2([C@H]3C/C=C\CN[C@@H](Cc4ccccc4)C(=O)N3Cc3ccccc3)C=C[C@H]1O2	10µM	?	·	·	·	·
Cc1ccc(C)c(N2CCN(C(=O)CCC(=O)Nc3ccc4nc(N5CCCCC5)cc(C)c4c3)CC2)c1	12µM	12µM	·	–	·	·
COCCNC(=O)C1CCCN(C(=O)c2ccnc(Cl)c2)CC1 (centres undefined)	–	–	–	·	-62.3	–
CCN(CC)c1ccc(S(=O)(=O)N2CCOCC2)cc1NC(=O)COC(=O)c1ccco1	–	–	–	–	–	–
Cc1onc(-c2ccccc2Cl)c1C(=O)NCCn1c(C)cc2ccccc21	29.1µM	?	–	·	–	–
Cc1cccc2sc(NNC(=O)c3ccc(S(=O)(=O)N4CC(C)CC(C)C4)cc3)nc12 (centres undefined)	7.3µM	13µM	–	–	–	–
CC1OC1c1ccc(-c2ccc(C3OC3C)cc2)cc1 (centres undefined)	?	–	-86	·	–	–
COc1ccc(NC(=O)c2ccco2)cc1NC(=O)COc1cc(C)ccc1C(C)C	7.31µM	8.2µM	·	–	·	·
Cc1nc(SC(C)C(=O)NCc2ccc3c(c2)OCO3)nc(C)c1C (centres undefined)	–	–	–	–	–	–
COc1ccc(C=C(C(C)=O)C(=O)c2ccccc2)cc1	?	?	–	·	-94	–
COc1ccc(CC(=O)N/N=C/c2cc(Br)cs2)cc1OC	?	–	·	·	–	–
CCc1ccccc1N(C)C(=O)c1cc2c(Cl)nc3ccc(C)cc3c2s1	18.4µM	?	·	–	·	·
N#Cc1nc(-c2cccc3ccccc23)oc1NCCN1CCCCC1	16µM	18µM	–	–	?	–
Cn1c(=O)cc(SCC(=O)Nc2cccnc2)c2ccccc21	?	?	–	–	–	–
O=C(Nc1ccccc1)C1CCCN(C(=O)c2ccc(Cl)cc2)C1 (centres undefined)	?	?	–	–	–	–
O=S(=O)(c1ccccc1)N(CC(O)Cn1c2ccccc2c2ccccc21)c1ccccc1 (centres undefined)	?	?	–	–	-53	–
O=C(NC1CCN(Cc2ccccc2)CC1)c1cccc(Br)c1	?	16µM	–	·	–	–
OCc1nc2ccccc2n1CC(O)COc1ccccc1 (centres undefined)	–	–	–	–	–	–
Cc1ccc(-c2nnc(N3CCCCCC3)c3ccccc23)cc1	16µM	?	–	–	·	–
COc1ccc(-c2nc3nc(C)cc(Nc4ccc(C(C)=O)cc4)n3n2)cc1	15µM	?	·	–	·	·

Bioassay records (PubChem BioAssay)
